Test results reported in PubChem BioAssay (NCI).
Values joined by “and” are separate entries in the source; they are usually repeats but may differ in a detail not shown here. Identical values can stand only once. About 83,000 compounds went through this panel and 20% of them were active in at least one assay; those are over-represented in the sample as a whole.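 Cells were grown in 96-well plates and exposed to the test compound at a single concentration for 48 hours; results are reported as percent growth, with values below 10 considered active.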 Unmarked numbers belong to inactive results. Active and inactive are the calls of the source.

Assays:
Assay in all cases: NCI-60 one-dose screen, 48 h (100 = growth as untreated, 0 = no growth, -100 = all killed)
Conditions in all cases: 10 µM unless noted
SR leukemia = test system: SR leukemia
RPMI-8226 leukemia = test system: RPMI-8226 leukemia
OVCAR-8 ovarian = test system: OVCAR-8 ovarian
OVCAR-5 ovarian = test system: OVCAR-5 ovarian
OVCAR-4 ovarian = test system: OVCAR-4 ovarian
SK-OV-3 ovarian = test system: SK-OV-3 ovarian
IGROV1 ovarian = test system: IGROV1 ovarian
OVCAR-3 ovarian = test system: OVCAR-3 ovarian
HS 578T breast = test system: HS 578T breast
NCI/ADR-RES ovarian = test system: NCI/ADR-RES ovarian
T-47D breast = test system: T-47D breast
BT-549 breast = test system: BT-549 breast
MDA-MB-435 melanoma = test system: MDA-MB-435 melanoma
SW-620 colon = test system: SW-620 colon
MCF7 breast = test system: MCF7 breast
HCT-116 colon = test system: HCT-116 colon
HCC-2998 colon = test system: HCC-2998 colon
KM12 colon = test system: KM12 colon

| SMILES | growth (SR leukemia) | growth (RPMI-8226 leukemia) | growth (OVCAR-8 ovarian) | growth (OVCAR-5 ovarian) | growth (OVCAR-4 ovarian) | growth (SK-OV-3 ovarian) | growth (IGROV1 ovarian) | growth (OVCAR-3 ovarian) | growth (HS 578T breast) | growth (NCI/ADR-RES ovarian) | growth (T-47D breast) | growth (BT-549 breast) | growth (MDA-MB-435 melanoma) | growth (SW-620 colon) | growth (MCF7 breast) | growth (HCT-116 colon) | growth (HCC-2998 colon) | growth (KM12 colon) |
| --- | --- | --- | --- | --- | --- | --- | --- | --- | --- | --- | --- | --- | --- | --- | --- | --- | --- | --- |
| C=C1C(=O)O[C@H]2[C@H]1CC/C(COC(=O)NCCCCNC(=O)OC/C1=C/CC[C@@]3(C)O[C@H]3[C@H]3OC(=O)C(=C)[C@@H]3CC1)=C\CC[C@@]1(C)O[C@@H]21 | -1.79% (active) | -28.3% (active) | 12.5% | 4.4% (active) | 31.1% | 94.2% | 48.9% | -8.75% (active) | 70.5% | 99.5% | 9.48% (active) | -40% (active) | -25.6% (active) | -27.8% (active) | 9.53% (active) | -65.2% (active) | 89.5% | 88.2% |
| Cc1cc(N2CCCCC2)nc(NCc2cc(Nc3ccnc4cc(Cl)ccc34)ccc2F)n1 | -21.3% (active) | -38.9% (active) | -15% (active) | -42.1% (active) | -4.79% (active) | 72.6% | 10.2% | -79.5% (active) | 14.9% | 6.86% (active) | -60.6% (active) | – | -86.7% (active) | -19.2% (active) | -37.5% (active) | -62.8% (active) | -16% (active) | 7.38% (active) |
| COc1ccc2c(c1)CCNC21C(=O)Nc2c(Br)cc(Br)cc21 (centres undefined) | 96.4% | 106% | 101% | 91.3% | 95.2% | 84.2% | 82.4% | 101% | 94.8% | 104% | 90.3% | – | 101% | 97.4% | 101% | 103% | 105% | 104% |
| CCCCSc1ccc2nc(-c3ccc(OCCCN=C(N)N)cc3)cn2c1 | 85.8% | -27.2% (active) | 90.9% | 73% | 96.8% | 111% | 52.3% | 30.8% | 35.5% | 104% | 90.7% | – | 47.6% | 83.5% | 47% | 42.2% | 59.2% | 34.3% |
| O=C1/C(=C/c2ccc(-c3cccc(C(F)(F)F)c3)o2)SC(=S)N1CCc1ccc(O)cc1 | 32.5% | 68.3% | 15.2% | 82.7% | 48.5% | 85.4% | 48.8% | 63.4% | 69.4% | 81.7% | 53.8% | – | 52.6% | 86.1% | 84.9% | 76% | 107% | 54.9% |
| COCCOc1cc2ncnc(N3CCN(S(=O)(=O)c4ccccc4Cl)CC3)c2cc1OCCOC | 22% | 82.5% | 93.9% | 102% | 102% | 104% | 89.7% | 91.5% | 93.5% | 66.9% | 80.6% | – | 10.5% | 79.9% | 49.3% | 89.7% | 79.6% | 69.7% |
| COc1ccc2nc3cc(Cl)ccc3c(NCCCNCCC(C)O)c2c1 (centres undefined) | -37.3% (active) | -19.8% (active) | 0.828% (active) | -18.8% (active) | -28.9% (active) | 3.74% (active) | -10.7% (active) | -38.2% (active) | 0.958% (active) | – | 4.09% (active) | -1.95% (active) | -86.3% (active) | -22.2% (active) | -0.546% (active) | -49.9% (active) | -60.9% (active) | -20% (active) |
| Nc1nc(Cl)nc2c1ncn2C1OC(CO)C(O)C1O (centres undefined) | 56.8% | 104% and 96.1% | 22.9% and 29.3% | 90% and 105% | 94.4% and 87% | 41.3% and 68.1% | 78.9% and 75.1% | 86.9% | 108% | 29.6% and 40.2% | 93.5% and 107% | – | 49.2% and 53.5% | 66.5% and 72.8% | 37.8% and 33.8% | 41.9% and 43% | 51% and 51.7% | 60.1% and 86.2% |
| COc1ccc(C/C(C)=C(/c2ccc(OCCN3CCCCCC3)cc2)c2ccc(OC(=O)c3ccccc3)cc2)cc1 | 71.3% | 112% | 107% | 98.2% | 116% | 93.7% | 106% | 117% | 98.5% | 111% | 71.9% | 106% | 104% | 98.4% | 60.5% | 93.3% | 105% | 120% |
| COc1ccc(/C=N/NC(=O)CN2CCN(c3cc4c(cc3F)c(=O)c(C(=O)O)cn4C3CC3)CC2)cc1O | 80.2% | 92.3% | 95.1% | 108% | 108% | 108% | 95.5% | 103% | 96.8% | 106% | 96.6% | – | 107% | 102% | 92.6% | 93.4% | 99.2% | 102% |
| CCOC(=O)c1nc2c3ccccc3cnn2c1C(=O)c1ccc(OC)cc1 | 90.6% | 95.6% | 98.2% | 106% | 89.4% | 81.6% | 105% | 110% | 101% | 94.4% | 85.9% | 98.2% | 107% | 99.2% | 80.8% | 92% | 99.2% | 102% |
| c1ccc(Cc2cccc[n+]2C(c2ccccc2)c2ccccc2)cc1 | 32.4% | 12.3% | 57.2% | 71.5% | 28.2% | 52.1% | 62.3% | 44.6% | 90.6% | 104% | 3.66% (active) | – | 40% | 81.2% | 34.6% | 49.2% | 40.7% | 42.4% |
| Cc1ccc2[nH]c(=S)[nH]c(=O)c2c1 | 90.7% | 109% | 104% | 107% | 102% | 105% | 103% | 105% | 104% | 104% | 89% | – | 101% | 103% | 99.8% | 101% | 98.2% | 100% |
| CCN1CCN(CC(=O)Nc2nc3ccc(NCc4ccc(C)cc4)cc3s2)CC1 | 7.22% (active) | 48.8% | 85.9% | 80.5% | 75% | 91.5% | 91.4% | 70.3% | 84.9% | 81.8% | 50.7% | 88% | -41.8% (active) | 44.2% | 35.6% | 13% | 80.9% | 73% |
| O=C(CN1C(=O)S/C(=C\C(Cl)=C\c2ccccc2)C1=O)NCCCn1ccnc1 | 2.18% (active) | 0.978% (active) | 12.4% | 80.1% | 43.1% | 86% | 2.87% (active) | 1.07% (active) | 51.7% | 81.2% | 21.3% | – | 20.2% | 3.27% (active) | 15% | -57.2% (active) | 73.5% | 33.9% |
